Results from PubChem BioAssay (NCATS).
Inconclusive results are not listed. Activity calls are given as the source filed them. The call rests on the fitted dose curve; in most records, active means well fitted curve in the direction sought with a large enough effect; inconclusive means small, poorly fitted or top-dose-only effect, or another doubt; inactive means no such curve, though single readings can be large; an effect the other way counts as inactive or inconclusive.

Columns and labels:
[1] = Cellular Toxicity (caspase-3) NIH 3T3 (AID 666);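 further: caspase signal read after 16 h compound exposure; 0% = DMSO basal and 100% = 100 µM tamoxifen stimulation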
Summary of the method: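 Mouse NIH 3T3 fibroblasts (1000/well) treated 16 h at 37 C; caspase-3/7 activity measured by Caspase-Glo 3/7 luminescence after 20 min. Normalized to DMSO and 100 uM tamoxifen; AC50 from Hill fits.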

[2] = Cellular Toxicity (caspase-3) Renal Proximal Tubule (AID 667); settings: renal proximal tubule cells; at 91.7 µM (top of the series), primary cells freshly taken from rat, solvent-only wells 0%, staurosporine 100% unless noted;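 further: cells exposed to compound for 16 hours at 37 °C before detection; 0% = DMSO basal and 100% = 10 µM staurosporine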
Summary of the method: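 In qHTS format, rat primary proximal tubule cells seeded at 1000 per well are exposed to compounds for 16 hours at 37 °C. An increase in Caspase-Glo 3/7 luminescence indicates caspase activation.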

[3] = molecular target: Cytochrome P450 3A4 (Homo sapiens) (UniProt P08684); assay: qHTS Assay for Inhibitors and Substrates of Cytochrome P450 3A4 (AID 884); further: on the % scale 0 is the no-effect control and ±100 the full control effect; nearly all actives have a fitted effect of over 50% in size
Sequence of Cytochrome P450 3A4 (Homo sapiens) (P08684 whole entry, looked up): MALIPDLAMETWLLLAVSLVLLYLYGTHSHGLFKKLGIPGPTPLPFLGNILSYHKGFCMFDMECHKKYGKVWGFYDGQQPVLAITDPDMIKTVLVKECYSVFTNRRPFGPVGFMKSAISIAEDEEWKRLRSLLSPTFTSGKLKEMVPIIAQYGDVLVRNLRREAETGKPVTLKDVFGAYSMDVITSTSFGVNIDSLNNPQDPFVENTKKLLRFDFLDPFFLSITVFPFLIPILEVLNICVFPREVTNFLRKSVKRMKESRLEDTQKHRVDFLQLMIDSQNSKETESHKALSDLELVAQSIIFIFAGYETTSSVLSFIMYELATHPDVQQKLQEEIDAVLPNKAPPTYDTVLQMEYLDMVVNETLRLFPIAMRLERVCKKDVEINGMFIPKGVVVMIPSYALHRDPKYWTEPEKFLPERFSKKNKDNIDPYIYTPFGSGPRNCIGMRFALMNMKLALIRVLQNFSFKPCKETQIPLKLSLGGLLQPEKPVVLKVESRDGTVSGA
Summary of the method: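 20 nM human CYP3A4 with 25 uM Luciferin-PPXE (at KM) in 200 mM KPO4, preincubated 10 min with compound; NADPH regeneration started a 60 min RT reaction. Luciferin detected by luminescence, normalized to 57 uM ketoconazole as full inhibition.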

[4] = Cell Viability - LYMP2-001 (AID 921);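 further: 0% = DMSO only and full inhibition = tetraoctylammonium bromide control wells; nearly all actives have a fitted effect of over 70% in size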
Summary of the method: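 qHTS, 1536-well; lymphoblastoid cells, 24 hr compound, 37 C; ATP by CellTiter-Glo, 30 min RT; luminescence; Hill-fit AC50.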

[5] = MultiTox-Fluor Cytotoxicity Assay - LYMP1-001 - Dead Cells (AID 946)
Summary of the method: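 Cytotoxicity as increased dead-cell protease fluorescence (bis-AAF-R110, 485/520 nm), read 60 min after MultiTox-Fluor reagent. Human lymphoblastoid line exposed 16 h; Hill-fitted AC50, with DMSO as 0% and 15 uM tetraoctylammonium bromide as 100%.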

[6] = MultiTox-Fluor Cytotoxicity Assay - LYMP1-001 - Live Cells (AID 947);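 further: 0% = DMSO only and full inhibition = tetraoctylammonium bromide control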
[7] = Cell Viability - LYMP1-002 - Assay at 16 hr (AID 948);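 further: 0% = DMSO alone and full effect = 92 µM tetraoctylammonium bromide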
Summary of the method: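 Acute cytotoxicity is scored as a concentration-dependent fall in intracellular ATP in a human lymphoblastoid line (LYMP1-002) after 16 hr compound exposure at 37 C, measured by luciferase luminescence.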

[8] = MultiTox-Fluor Cytotoxicity Assay - LYMP1-002 - Live Cells (AID 955); further: on the % scale 0 is the no-effect control and ±100 the full control effect
Summary of the method: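 Human lymphoblastoid LYMP1-002 cells, 2500/well, treated 16 h at 37 C in complete medium. Live-cell protease activity via GF-AFC fluorescence (Ex/Em 405/510) after 60 min reagent incubation; AC50 from Hill fits.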

[9] = MultiTox-Fluor Cytotoxicity Assay - LYMP1-003 - Dead Cells (AID 961); further: nearly all actives have a fitted effect of over 70% in size
Summary of the method: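 Dead-cell protease release, detected as bis-AAF-R110 fluorescence at 485/520 nm, was measured in LYMP1-003 cells after 16 h compound treatment at 37 C. AC50 values came from Hill-modeled qHTS curves normalized to DMSO (0%) and 15 uM tetraoctylammonium bromide (100%).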

[10] = MultiTox-Fluor Cytotoxicity Assay - LYMP1-003 - Live Cells (AID 962);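 further: 0% = DMSO only and full loss = 92 µM tetraoctylammonium bromide; cytotoxic hits lower the live-cell protease signal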
Summary of the method: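 LYMP1-003 lymphoblastoid cells, 2500/well in complete medium, treated 16 h at 37 C; live-cell protease cleavage of GF-AFC read by fluorescence (Ex/Em 405/510) after 60 min reagent; AC50 from Hill fits of concentration-response.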

[11] = Cell Viability - LYMP1-003 - Assay at 24 hr (AID 963);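 further: plate controls were DMSO only for no effect and tetraoctylammonium bromide positive control for full effect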
Summary of the method: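 Human lymphoblastoid LYMP1-003 cells, 2500/well, treated 24 h at 37 C in complete medium. Viability read as intracellular ATP by CellTiter-Glo luminescence after 30 min at room temperature; AC50 from Hill-equation fits of qHTS concentration-response.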

[12] = Cell Viability - LYMP2-003 (AID 965);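 further: cells exposed to compounds for 24 h before reading; 0% = DMSO only and full effect = 92 µM tetraoctylammonium bromide; nearly all actives have a fitted effect of over 50% in size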
Summary of the method: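 Acute cytotoxicity is scored as a concentration-dependent drop in intracellular ATP, measured by luciferase luminescence in human lymphoblastoid cells treated for 24 hours at 37 C. AC50 values derive from Hill-equation modelling.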

[13] = Cell Viability - LYMP2-004 (AID 966);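 further: plate controls were DMSO only for no effect and tetraoctylammonium bromide control for full effect; nearly all actives have a fitted effect of over 65% in size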
Summary of the method: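 Lymphoblastoid LYMP2-004 cells, 2500 per well, were preincubated for 5 hr and then treated with compound for 24 h at 37 C in complete medium. Viability was read as cellular ATP by CellTiter-Glo luminescence, and AC50 values were taken from Hill fits to concentration-response data.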

[14] = Cell Viability - LYMP2-005 (AID 967);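 further: plate controls were DMSO only for no effect and 92 µM tetraoctylammonium bromide control for full effect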
Summary of the method: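 qHTS viability screen in LYMP2-005 cells: 24 h at 37 C with compound, ATP luminescence via CellTiter-Glo, AC50 from Hill curves.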

[15] = Cell Viability - LYMP2-009 (AID 968);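 further: 0% = DMSO alone and the full-kill end = tetraoctylammonium bromide at 92 µM; nearly all actives have a fitted effect of over 55% in size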
[16] = Cell Viability - LYMP2-011 (AID 969);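 further: cells exposed to compound for 24 hours; 0% = DMSO only and full inhibition = 92 µM tetraoctylammonium bromide; nearly all actives have a fitted effect of over 60% in size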
Summary of the method: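 2500 cells/well in complete medium, compound-treated 24 h at 37 C. Viability read as intracellular ATP by CellTiter-Glo luminescence after 30 min at room temperature. AC50 from Hill fits of qHTS concentration-response data.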

[17] = Cell Viability - LYMP2-013 (AID 970);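 further: 0% = DMSO only and full inhibition = tetraoctylammonium bromide control; nearly all actives have a fitted effect of over 55% in size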
Summary of the method: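 Human lymphoblastoid LYMP2-013 cells, 2500/well, treated 24 h at 37 C in complete medium; viability as intracellular ATP by CellTiter-Glo luminescence after 30 min. AC50 from Hill fits of qHTS concentration-response.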

[18] = Cell Viability - LYMP2-015 (AID 971);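 further: 0% = DMSO only and full effect = 92 µM tetraoctylammonium bromide; nearly all actives have a fitted effect of over 55% in size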
Summary of the method: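 LYMP2-015 human lymphoblastoid cells (2500/well) in complete medium, compound-treated 24 h at 37 C; viability read as cellular ATP by CellTiter-Glo luminescence after 30 min at room temperature. AC50 from Hill-equation fits of qHTS concentration-response data.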

[19] = Cell Viability - LYMP2-019 (AID 973);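 further: 0% = DMSO alone and full effect = 92 µM tetraoctylammonium bromide; nearly all actives have a fitted effect of over 55% in size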
Summary of the method: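 Human lymphoblastoid LYMP2-019 cells (2500/well) preincubated 5 h at 37 C, then treated 24 h at 37 C in complete medium. Viability by CellTiter-Glo ATP luminescence after 30 min at room temperature; AC50 from Hill fits.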

[20] = Cell Viability - LYMP2-021 (AID 974)
Summary of the method: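 Human lymphoblastoid LYMP2-021 cells, 2500/well in complete medium, treated 24 hours at 37 C. Intracellular ATP by CellTiter-Glo luminescence (30 min, RT); AC50 from Hill fits of concentration-response.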

[21] = Cell Viability - LYMP2-023 (AID 975)
Summary of the method: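 LYMP2-023 human lymphoblastoid cells, 2500/well, preincubated 5 hr at 37 C, then compound-treated 24 hr at 37 C in complete medium. CellTiter-Glo luminescence (ATP) after 30 min at room temperature; AC50 from Hill-equation fits; tetraoctylammonium bromide positive control.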

[22] = Cell Viability - LYMP2-025 (AID 976);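 further: plate controls were DMSO only for no effect and tetraoctylammonium bromide control for full effect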
Summary of the method: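 Human lymphoblastoid LYMP2-025 cells, 2500/well, exposed 24 h at 37 C in complete medium in 1536-well qHTS. Viability as cellular ATP by CellTiter-Glo luminescence; AC50 from Hill fits of concentration-response data.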

[23] = Cell Viability - LYMP2-002 (AID 977);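 further: plate controls were DMSO only for no effect and 92 µM tetraoctylammonium bromide for full effect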
Summary of the method: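 Luminescent ATP readout (CellTiter-Glo, 30 min room temperature) after 24 h compound exposure at 37 C of a human lymphoblastoid line, 2500 cells/well. AC50 values derived by standard Hill fitting of qHTS concentration-response data.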

C=CC(=C)C
inactive: outcome [1] | caspase-3 activation [2] -6.39% | Potency [3] | Potency [4] | Potency [5] | Potency [6] | Potency [7] | outcome [8] | Potency [9] | Potency [10] | Potency [11] | Potency [12] | Potency [13] | Potency [14] | Potency [15] | Potency [16] | Potency [17] | Potency [18] | Potency [19] | Potency [20] | Potency [21] | Potency [22] | Potency [23]
